In ChEMBL document CHEMBL4513135, “CO-ADD screening of IQOG CSIS (Spain) compounds”:
Measured potencies and affinities stand elsewhere.

test system: Klebsiella pneumoniae; conditions: Concentration 32 ug.mL-1; ASSAY_TEST Inhibition of Bacterial Growth; detection method Absorption (OD600); MEDIA CAMHB; plate type 384well; NBS; CORNING #3640; time 18 hr

Q: Which Inhibition does the source give for `CN(N=O)C(=O)NC1(C(=O)O)CC1c1ccccc1` (stereo not drawn) here?
A: 23.72%

Q: `COc1ccc2cc(C=O)c(Cl)nc2c1` was tested. Which Inhibition did it give?
A: 1.14%

Q: Which Inhibition does the source give for `N#Cc1c(Cl)nc(Cl)c(C#N)c1-c1ccccc1` here?
A: 19.31%

Q: `CCOC(=O)C1=C(C)Nc2nc3c(c(N)c2C1c1cccc(OC)c1)CCCC3` (stereo not drawn) was tested. Which Inhibition did it give?
A: 2.7%

Q: With `N#Cc1cc(C#N)c(N2CCC(O)CC2)nc1N` as the compound, how does the Inhibition read?
A: -4.97%

Q: With `Cc1nn(-c2ccccc2)c2ncnc(Nc3ccccc3)c12` as the compound, how does the Inhibition read?
A: 14.62%

Q: `Cl.Nc1c2c(nc3c1C(c1c(Cl)cccc1Cl)c1ccc4ccccc4c1O3)CCCC2` (stereo not drawn) was tested. Which Inhibition did it give?
A: 3.98%

Q: How did the Inhibition turn out when `C#CCNc1nc(N)c(C#N)c(-c2ccccc2)c1C#N` was run?
A: -20.09%

Q: For `C#CCN1CCc2nc3nc(N(C)C)c(C#N)cc3c(N)c2C1`, which Inhibition is on record?
A: 15.18%

Q: For `COc1ccc(C=C2N=C(c3ccccc3)OC2=O)cc1`, which Inhibition is on record?
A: 13.35%

Q: Which Inhibition does the source give for `N#CC1(Br)C(=NBr)Oc2ccc3ccccc3c2C1c1cccc([N+](=O)[O-])c1` (stereo not drawn) here?
A: 8.04%

Q: For `C#CCN(C)Cc1cc2cc(OCCC3CCN(Cc4ccccc4)CC3)ccc2n1C.Cl`, which Inhibition is on record?
A: 16.32%

Q: For `CCOC(=O)CCc1c[nH]c2ccccc12`, which Inhibition is on record?
A: -13.33%

Q: Which Inhibition does the source give for `CCCCNNC(=O)c1cc2ccccc2[nH]1` here?
A: -6.75%

Q: Which Inhibition does the source give for `CCC(Cc1ccccc1)NNC(=O)c1cc2ccccc2[nH]1` (stereo not drawn) here?
A: -8.95%

Q: How did the Inhibition turn out when `C#CCn1c(N)c(C#N)c2cc(O)ccc21` was run?
A: 10.3%

Q: For `Cc1ccc2nc(Cl)c(/C=N/OCc3ccccc3)cc2c1`, which Inhibition is on record?
A: 9.15%

Q: `Cn1ccnc1C1c2c(nc3c(c2N)CCC3)Oc2ccc3ccccc3c21` (stereo not drawn) was tested. Which Inhibition did it give?
A: 7.74%
